Measurements taken from PubChem BioAssay.
Inconclusive results are not listed. The source made the active and inactive calls. Unless noted, no stated cut-off is given here; in the data, active means response above about 15%; inactive means the rest.

Tests used:
[1] = yeast TOR pathway RPL19A-GFP modulators, primary screen, cell-based, S. cerevisiae, multiplex flow cytometry (AID 1862; in the data active means percent of DMSO control GFP below about 86%;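 further: lower values mimic rapamycin by blocking the RPL19A rise seen in DMSO cells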); conditions: S. cerevisiae RPL19A-GFP strain, flow cytometry fluorescence, 3 h; at 10 µM; stronger effect = lower value
[2] = modulators of MEP2-GFP levels in yeast, primary screen, S. cerevisiae, multiplex flow cytometry (AID 1867;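 active means GFP response, as percent of the DMSO control, above the screen-wide mean plus 3 SD, about 139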;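 further: median GFP channel fluorescence of barcode-gated MEP2-GFP cells measured by flow cytometry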); conditions: S. cerevisiae MEP2-GFP strain, 3 h, at 10 µM, stronger effect = higher value, 100% means same as DMSO wells
[3] = modulators of CIT2-GFP expression in yeast, primary screen, S. cerevisiae, GFP fusion, multiplex flow cytometry (AID 1870;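 active means percent response above a set limit, the screen-wide mean plus 3 SD, cut at about 130% in these data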;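 further: barcoded CIT2-GFP strain pooled with four other GFP strains with rapamycin as positive control; median GFP fluorescence per well over plate mean of DMSO wells so 100% = DMSO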); conditions: 3 h, at 10 µM, stronger effect = higher value
[4] = modulators of LAP4-GFP expression in yeast, primary screen, S. cerevisiae, multiplex flow cytometry (AID 1873;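 active means GFP signal, as percent of the solvent control, above the screen mean plus 3 SD, about 149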); conditions: 3 h, at 10 µM, stronger effect = higher value
[5] = modulators of AGP1-GFP expression in yeast TOR pathway, primary screen, cell-based, multiplex flow cytometry, S. cerevisiae (AID 1887;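 active means GFP signal above the screen-wide mean plus 3 SD, that is over about 124.5% of the solvent control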;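 further: AGP1-GFP fusion strain of S. cerevisiae within a five-strain barcoded multiplex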); conditions: 3 h, at 10 µM, stronger effect = higher value
[6] = inhibitors of CD8+ T cell-vesicle binding, pilot screen, LFA-1/ICAM-1 modulator project, MLPCN validation set, flow cytometry (AID 2523;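 active means response below a set limit, under 55% cells CD8-positive and vesicle-bound, and CD8 cells' 90th-percentile brightness under 279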;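 on vesicle binding response: mean PE anti-B7-1 fluorescence of CD8+ cells relative to row control; 100% = QL9-loaded vesicles with DMSO vehicle in the same plate row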); conditions: 2C mouse CD8+ T cells, at 7 µM, stronger effect = lower value; double positive events: measured here: CD8+/vesicle+ event percentage
[7] = molecular target: Integrin beta-1 (Homo sapiens) + Integrin alpha-4 (Homo sapiens) (UniProt P13612+P05556); assay: inhibition of HUTS-21 binding to VLA-4, pilot screen, VLA-4 allosteric modulator project, U937 cells, HUTS-21 mAb, flow cytometry, validation set (AID 2674;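 active means inhibition above 50%, about 3 SD of the validation set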;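 further: antibody binding induced by the VLA-4 ligand LDV present at three times its Kd; 0% = LDV ligand with antibody and no compound and 100% = antibody without LDV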); conditions: HUTS-21 LIBS mAb binding, at 6.7 µM, stronger effect = higher value, binding induced by LDV ligand
Chain of Integrin beta-1 (Homo sapiens) + Integrin alpha-4 (Homo sapiens) (P05556 whole entry, looked up): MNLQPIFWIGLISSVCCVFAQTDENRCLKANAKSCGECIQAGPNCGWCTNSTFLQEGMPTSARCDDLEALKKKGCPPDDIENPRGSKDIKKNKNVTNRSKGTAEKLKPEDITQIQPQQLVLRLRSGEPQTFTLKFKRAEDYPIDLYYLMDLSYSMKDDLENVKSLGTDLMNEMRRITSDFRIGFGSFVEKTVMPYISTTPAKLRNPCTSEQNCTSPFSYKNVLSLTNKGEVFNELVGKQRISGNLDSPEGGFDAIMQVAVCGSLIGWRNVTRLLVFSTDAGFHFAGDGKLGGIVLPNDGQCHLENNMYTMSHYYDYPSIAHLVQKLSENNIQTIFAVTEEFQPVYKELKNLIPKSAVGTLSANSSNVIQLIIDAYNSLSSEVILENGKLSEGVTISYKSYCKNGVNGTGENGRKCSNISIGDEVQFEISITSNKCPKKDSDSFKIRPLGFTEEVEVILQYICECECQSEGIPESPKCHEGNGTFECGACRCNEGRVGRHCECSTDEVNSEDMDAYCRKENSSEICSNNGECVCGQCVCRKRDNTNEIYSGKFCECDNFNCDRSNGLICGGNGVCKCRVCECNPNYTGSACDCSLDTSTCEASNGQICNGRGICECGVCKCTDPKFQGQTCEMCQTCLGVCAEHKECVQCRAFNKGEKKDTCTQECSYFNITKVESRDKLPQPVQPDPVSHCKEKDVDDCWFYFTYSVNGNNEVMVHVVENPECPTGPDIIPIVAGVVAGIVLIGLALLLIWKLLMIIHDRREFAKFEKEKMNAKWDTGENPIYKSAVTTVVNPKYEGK
Chain of Integrin beta-1 (Homo sapiens) + Integrin alpha-4 (Homo sapiens) (P13612 whole entry, looked up): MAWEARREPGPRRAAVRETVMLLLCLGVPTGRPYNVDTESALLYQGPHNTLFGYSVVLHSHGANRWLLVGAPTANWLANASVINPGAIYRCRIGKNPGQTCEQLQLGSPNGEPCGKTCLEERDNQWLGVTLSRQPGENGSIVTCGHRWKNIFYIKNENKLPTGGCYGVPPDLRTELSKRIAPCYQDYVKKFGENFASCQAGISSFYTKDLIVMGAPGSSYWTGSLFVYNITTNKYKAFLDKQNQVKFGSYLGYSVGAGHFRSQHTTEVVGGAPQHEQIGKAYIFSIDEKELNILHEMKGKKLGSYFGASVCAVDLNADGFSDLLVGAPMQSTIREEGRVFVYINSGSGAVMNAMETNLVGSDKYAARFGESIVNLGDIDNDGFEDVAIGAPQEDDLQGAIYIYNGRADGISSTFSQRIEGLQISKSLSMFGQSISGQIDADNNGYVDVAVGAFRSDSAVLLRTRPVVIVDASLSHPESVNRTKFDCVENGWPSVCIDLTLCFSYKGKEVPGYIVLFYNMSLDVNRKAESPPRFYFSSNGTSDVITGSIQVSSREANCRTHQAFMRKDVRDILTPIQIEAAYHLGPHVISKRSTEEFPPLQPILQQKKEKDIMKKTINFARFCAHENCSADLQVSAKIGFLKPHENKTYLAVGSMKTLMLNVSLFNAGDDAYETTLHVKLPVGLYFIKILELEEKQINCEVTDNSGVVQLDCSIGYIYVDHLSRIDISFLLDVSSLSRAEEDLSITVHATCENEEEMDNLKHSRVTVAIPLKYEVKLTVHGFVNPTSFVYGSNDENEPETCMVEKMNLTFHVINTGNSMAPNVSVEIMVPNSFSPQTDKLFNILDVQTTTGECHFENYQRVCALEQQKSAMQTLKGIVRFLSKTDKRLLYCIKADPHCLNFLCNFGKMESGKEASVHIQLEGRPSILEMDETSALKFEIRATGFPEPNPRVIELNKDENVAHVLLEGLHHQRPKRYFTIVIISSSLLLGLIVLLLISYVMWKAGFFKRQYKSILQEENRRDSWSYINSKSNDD

[8] = superoxide lowering in aged yeast cells, pilot screen, validation compound set (AID 2706;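 active means superoxide response below 65% of plate, a cut near 3 SD across the whole screen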;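 further: yeast exposed to compound for one week at 30 degrees C before staining; 100% = mean of all compound wells on the same plate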); conditions: S. cerevisiae aging, superoxide DHE fluorescence; at 10 µM; stronger effect = lower value
[9] = molecular target: Beta-adrenergic receptor kinase 1 (Homo sapiens) (UniProt P25098); assay: GRK2 binders displacing RNA aptamer, biochemical, validation, human GRK2, bead flow cytometry (AID 488806;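 active means aptamer binding inhibition above 30%, about 3 SD of noise from non-fluorescent compounds; inactive means inhibition at or below 30%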); conditions: bead-bound GRK2, FAM-aptamer displacement, at 10 µM, stronger effect = higher value
Chain of Beta-adrenergic receptor kinase 1 (Homo sapiens) (P25098 whole entry, looked up): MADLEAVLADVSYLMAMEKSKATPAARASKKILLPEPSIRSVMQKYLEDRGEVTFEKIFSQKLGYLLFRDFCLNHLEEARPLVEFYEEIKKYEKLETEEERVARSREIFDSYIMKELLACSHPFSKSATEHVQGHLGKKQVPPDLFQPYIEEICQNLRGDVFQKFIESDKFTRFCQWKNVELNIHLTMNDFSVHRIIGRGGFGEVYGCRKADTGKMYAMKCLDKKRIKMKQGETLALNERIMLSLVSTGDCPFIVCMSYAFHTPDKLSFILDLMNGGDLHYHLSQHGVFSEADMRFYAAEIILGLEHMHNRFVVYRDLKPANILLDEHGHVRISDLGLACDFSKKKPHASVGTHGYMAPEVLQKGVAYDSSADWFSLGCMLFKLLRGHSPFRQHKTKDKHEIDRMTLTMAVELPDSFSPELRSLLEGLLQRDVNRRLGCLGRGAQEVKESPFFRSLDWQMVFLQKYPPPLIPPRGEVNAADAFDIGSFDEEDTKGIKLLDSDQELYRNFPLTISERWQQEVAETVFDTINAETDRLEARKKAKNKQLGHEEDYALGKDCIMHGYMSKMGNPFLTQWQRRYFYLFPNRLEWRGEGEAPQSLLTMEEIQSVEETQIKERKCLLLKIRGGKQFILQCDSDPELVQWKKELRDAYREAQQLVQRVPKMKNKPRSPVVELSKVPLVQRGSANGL

[10] = molecular target: Beta-2 adrenergic receptor (Homo sapiens) (UniProt P07550); assay: beta2AR agonists driving receptor internalization, pilot screen, cell-based, FAP fluorogen, flow cytometry, validation set (AID 504459;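 active means percent response above 42, roughly 3 SD of non-fluorescent test compounds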;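 further: agonist-driven loss of surface beta2AR via internalization measured by FAP dye flow cytometry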); conditions: Am2.2-beta2AR cells, FAP surface receptor flow cytometry; at 10 µM; stronger effect = higher value
Chain of Beta-2 adrenergic receptor (Homo sapiens) (P07550 whole entry, looked up): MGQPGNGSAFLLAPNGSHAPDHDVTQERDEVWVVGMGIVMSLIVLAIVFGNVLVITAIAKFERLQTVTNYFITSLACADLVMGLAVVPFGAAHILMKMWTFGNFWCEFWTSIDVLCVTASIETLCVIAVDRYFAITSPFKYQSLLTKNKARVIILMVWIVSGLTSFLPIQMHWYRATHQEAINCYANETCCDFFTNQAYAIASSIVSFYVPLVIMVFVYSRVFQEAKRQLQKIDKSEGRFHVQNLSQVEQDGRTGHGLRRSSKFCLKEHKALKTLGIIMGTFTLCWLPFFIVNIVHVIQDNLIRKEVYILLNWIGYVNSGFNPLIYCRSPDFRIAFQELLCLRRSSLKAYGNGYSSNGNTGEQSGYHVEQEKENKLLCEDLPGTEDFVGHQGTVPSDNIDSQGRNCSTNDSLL

[11] = molecular target: AP-2 complex subunit beta (Homo sapiens) (UniProt P63010); assay: inhibitors of arrestin peptide binding to AP2, pilot screen, biochemical, validation set, GST-AP2 beads, flow cytometry (AID 504541;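 active means inhibition above 54%, about 3 SD of non-fluorescent compounds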;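 further: AP2 carries R879A mutation and is captured from E. coli lysate; bead-bound FITC arrestin peptide fluorescence measuring arrestin peptide binding to AP2; 0% = DMSO wells and 100% = excess unlabeled arrestin peptide control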); conditions: FITC arrestin peptide, at 10 µM, stronger effect = higher value, AP2 beta2 appendage fragment, R879A mutant
Chain of AP-2 complex subunit beta (Homo sapiens) (P63010 whole entry, looked up, the tested form may be a part, one chain of several): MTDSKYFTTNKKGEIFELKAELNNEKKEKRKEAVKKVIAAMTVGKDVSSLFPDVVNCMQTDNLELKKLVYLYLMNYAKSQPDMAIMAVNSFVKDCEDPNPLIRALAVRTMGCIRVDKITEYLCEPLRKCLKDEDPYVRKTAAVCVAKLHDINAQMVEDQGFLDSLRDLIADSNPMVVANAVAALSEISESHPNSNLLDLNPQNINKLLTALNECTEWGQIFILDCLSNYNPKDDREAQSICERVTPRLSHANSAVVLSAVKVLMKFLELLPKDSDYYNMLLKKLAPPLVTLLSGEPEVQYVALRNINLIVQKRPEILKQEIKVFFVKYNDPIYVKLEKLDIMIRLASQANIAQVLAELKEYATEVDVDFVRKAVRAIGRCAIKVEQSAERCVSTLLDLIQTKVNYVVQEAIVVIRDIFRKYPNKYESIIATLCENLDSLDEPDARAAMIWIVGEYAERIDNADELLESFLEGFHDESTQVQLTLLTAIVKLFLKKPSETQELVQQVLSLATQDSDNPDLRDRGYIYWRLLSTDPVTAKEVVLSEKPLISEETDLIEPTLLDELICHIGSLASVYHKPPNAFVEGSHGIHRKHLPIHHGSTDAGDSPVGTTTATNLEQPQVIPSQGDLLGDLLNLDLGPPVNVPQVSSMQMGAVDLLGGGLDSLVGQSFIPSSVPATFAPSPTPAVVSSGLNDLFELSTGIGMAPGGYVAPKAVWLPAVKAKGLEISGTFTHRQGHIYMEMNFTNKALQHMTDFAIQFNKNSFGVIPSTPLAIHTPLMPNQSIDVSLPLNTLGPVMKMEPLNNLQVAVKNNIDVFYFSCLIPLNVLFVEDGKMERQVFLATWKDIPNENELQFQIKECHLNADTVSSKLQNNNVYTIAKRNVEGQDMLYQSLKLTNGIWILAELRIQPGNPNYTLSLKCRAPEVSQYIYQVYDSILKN

[12] = yeast V-ATPase proton transport modulators, S. cerevisiae, pHLuorin, HTS validation (AID 504600);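 further: plate controls were DMSO for no effect and reference compound for full effect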; conditions: S. cerevisiae pHLuorin cytosolic pH, at 10 µM, stronger effect = higher value
[13] = system: anti-desmoglein-3 scFv antibody binding to human DSG3; assay: inhibitors of anti-DSG3 scFv binding to DSG3, pilot screen, biochemical, validation compound set, bead-based, flow cytometry (AID 588368;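 active means binding below the plate cutoff, the plate median minus 3 SD, with a reading above zero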;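 further: signal is the median channel fluorescence of bead-bound GFP antibody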); conditions: Protein G beads, DSG3-Fc, scFv-GFP binding, at 10 µM, stronger effect = lower value
[14] = inhibitors of fungal efflux pumps CDR1, CDR2, MDR1, pilot screen, validation compound set, multiplex, phenotypic (AID 588506;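 active means efflux inhibition above 0.42, the validation set average plus 4 SD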;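 further: Nile Red retained in cells so higher fluorescence means more efflux inhibition; 0 = negative control wells and 1 = enniatin B 25 µM full block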); conditions: S. cerevisiae pump-expressing triplex, Nile Red efflux flow cytometry; at 10 µM; stronger effect = higher value; the pumps come from Candida albicans
[15] = molecular target: ATP-binding cassette sub-family B member 6 (Homo sapiens) (UniProt Q9NP58); assay: ABCB6 transporter inhibitors, pilot screen, K562-ABCB6 cells, flow cytometry, validation set (AID 588550;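 active means inhibition above the screen-wide mean plus 3 SD, about 51%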;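 further: 0% = DMSO wells and 100% = benzethonium chloride 70 µM positive control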); conditions: K562-ABCB6 porphyrin accumulation, 1 h, at 10 µM, stronger effect = higher value
Chain of ATP-binding cassette sub-family B member 6 (Homo sapiens) (Q9NP58 whole entry, looked up): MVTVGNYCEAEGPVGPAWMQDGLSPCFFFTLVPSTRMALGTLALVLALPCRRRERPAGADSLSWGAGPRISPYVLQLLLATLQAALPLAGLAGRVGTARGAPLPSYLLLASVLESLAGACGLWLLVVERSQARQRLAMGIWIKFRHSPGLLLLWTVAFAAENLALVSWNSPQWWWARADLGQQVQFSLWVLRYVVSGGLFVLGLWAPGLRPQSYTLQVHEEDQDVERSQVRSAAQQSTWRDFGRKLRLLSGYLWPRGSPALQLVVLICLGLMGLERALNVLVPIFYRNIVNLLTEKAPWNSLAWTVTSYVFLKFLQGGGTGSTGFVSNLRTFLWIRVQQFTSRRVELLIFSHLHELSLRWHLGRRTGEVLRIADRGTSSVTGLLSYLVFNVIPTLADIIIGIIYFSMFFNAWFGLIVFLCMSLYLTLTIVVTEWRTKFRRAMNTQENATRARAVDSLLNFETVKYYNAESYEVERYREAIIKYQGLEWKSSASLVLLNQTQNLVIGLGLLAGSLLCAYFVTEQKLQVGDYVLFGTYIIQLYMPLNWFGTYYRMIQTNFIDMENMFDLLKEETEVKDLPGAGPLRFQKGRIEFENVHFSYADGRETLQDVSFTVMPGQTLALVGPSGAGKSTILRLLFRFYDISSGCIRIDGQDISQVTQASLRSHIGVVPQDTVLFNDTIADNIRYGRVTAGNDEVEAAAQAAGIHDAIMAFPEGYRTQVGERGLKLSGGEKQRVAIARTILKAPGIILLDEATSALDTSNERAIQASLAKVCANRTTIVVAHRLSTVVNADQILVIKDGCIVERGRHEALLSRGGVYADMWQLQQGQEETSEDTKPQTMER

[16] = promoters of myeloid differentiation in arrested cells, primary screen, cell-based, GFP/MAC1 double positive, flow cytometry, validation set (AID 588685;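 active means differentiation response of at least 50%, scaled between solvent and reference control, from cells with both markers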;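 further: compound exposure lasts four days before antibody staining and flow analysis; 0% = DMSO wells and 100% = 5 µM fulvestrant positive control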); conditions: ER-HoxA9 marrow cells, stronger effect = higher value, normalized: vehicle 0, fulvestrant 100

COc1cc2cc(C)nc(Cc3cccc4ccccc34)c2cc1OC
59.9%: double positive events [6]
inactive: percent of DMSO control GFP [1] 102% | GFP response vs DMSO [2] 105% | percent response of DMSO control [3] 98.2% | GFP response vs DMSO [4] 82.3% | GFP response, % of DMSO [5] 97.7% | vesicle binding response [6] 204% | inhibition [7] 1.12% | superoxide response (% of plate) [8] 95.6% | aptamer binding inhibition [9] 3% | response [10] 9.84% | inhibition [11] 8.39% | response [12] -0.08% | binding (% of control) [13] 101% | efflux inhibition (fraction of control) [14] 0.04 | inhibition [15] -9% | differentiation response [16] 4.21%

C#C[C@]1(O)CC[C@H]2[C@@H]3CCc4cc(O)ccc4[C@H]3CC[C@@]21C
inactive: percent of DMSO control GFP [1] 94.4% | GFP response vs DMSO [2] 109% | percent response of DMSO control [3] 110% | GFP response vs DMSO [4] 84.7% | GFP response, % of DMSO [5] 100% | vesicle binding response [6] 88.7% | inhibition [7] 7.43% | superoxide response (% of plate) [8] 76.7% | aptamer binding inhibition [9] -5% | response [10] -0.6% | inhibition [11] 1.36% | response [12] 2.14% | binding (% of control) [13] 106% | efflux inhibition (fraction of control) [14] 0.19 | inhibition [15] 9% | differentiation response [16] -3.28%
51.2%: double positive events [6]

CCCC(=O)O[C@]1(C(=O)COC(C)=O)CC[C@H]2[C@@H]3C[C@H](F)C4=CC(=O)C=C[C@]4(C)[C@@]3(F)[C@@H](O)C[C@@]21C
60.2%: double positive events [6]
inactive: percent of DMSO control GFP [1] 96.9% | GFP response vs DMSO [2] 114% | percent response of DMSO control [3] 109% | GFP response vs DMSO [4] 107% | GFP response, % of DMSO [5] 103% | vesicle binding response [6] 1090% | inhibition [7] -13.2% | superoxide response (% of plate) [8] 112% | aptamer binding inhibition [9] 3% | response [10] 4.32% | inhibition [11] 24.1% | response [12] -0.33% | binding (% of control) [13] 105% | efflux inhibition (fraction of control) [14] -0.06 | inhibition [15] 2% | differentiation response [16] 1.93%

Cc1ccc2c(c1)c1c3n2CCCN(Cc2ccccc2)C3CCC1 (stereo unspecified)
77.6%: double positive events [6]
inactive: percent of DMSO control GFP [1] 100% | GFP response vs DMSO [2] 104% | percent response of DMSO control [3] 105% | GFP response vs DMSO [4] 103% | GFP response, % of DMSO [5] 92.5% | vesicle binding response [6] 490% | inhibition [7] -27.7% | superoxide response (% of plate) [8] 81.8% | aptamer binding inhibition [9] 0% | response [10] 14.8% | inhibition [11] -2.35% | response [12] -2.93% | binding (% of control) [13] 102% | efflux inhibition (fraction of control) [14] 0.33 | inhibition [15] 6% | differentiation response [16] 8.8%

Fc1ccc(-n2cc(CNCCc3ccccn3)c(-c3ccccc3Cl)n2)cc1
63.8%: double positive events [6]
inactive: percent of DMSO control GFP [1] 106% | GFP response vs DMSO [2] 102% | percent response of DMSO control [3] 97.7% | GFP response vs DMSO [4] 106% | GFP response, % of DMSO [5] 107% | vesicle binding response [6] 91.8% | inhibition [7] 15.9% | superoxide response (% of plate) [8] 98.4% | aptamer binding inhibition [9] -3% | response [10] -23.3% | inhibition [11] 1.4% | response [12] -7.11% | binding (% of control) [13] 110% | efflux inhibition (fraction of control) [14] -0.17 | inhibition [15] -2% | differentiation response [16] -7.94%

CCOc1ccc2ccccc2c1C(=O)N[C@@H]1C(=O)N2[C@@H]1SC(C)(C)[C@@H]2C(=O)O
inactive: percent of DMSO control GFP [1] 101% | GFP response vs DMSO [2] 112% | percent response of DMSO control [3] 93.1% | GFP response vs DMSO [4] 85.5% | GFP response, % of DMSO [5] 97.5% | vesicle binding response [6] 994% | inhibition [7] -3.57% | superoxide response (% of plate) [8] 108% | aptamer binding inhibition [9] 2% | response [10] 1.55% | inhibition [11] 17.1% | response [12] 0.05% | binding (% of control) [13] 95.5% | efflux inhibition (fraction of control) [14] 0.14 | inhibition [15] 8% | differentiation response [16] 11%
67.6%: double positive events [6]

COc1cc(C2Nc3ccccc3NC3=C2C(=O)CC(c2ccc(OC)c(OC)c2)C3)ccc1O (stereo unspecified)
53.7%: double positive events [6]
inactive: percent of DMSO control GFP [1] 107% | GFP response vs DMSO [2] 95.2% | percent response of DMSO control [3] 117% | GFP response vs DMSO [4] 64.1% | GFP response, % of DMSO [5] 92.2% | vesicle binding response [6] 104% | inhibition [7] -3.16% | superoxide response (% of plate) [8] 107% | aptamer binding inhibition [9] 3% | response [10] 0.79% | inhibition [11] -8.83% | response [12] 1.04% | binding (% of control) [13] 98.4% | efflux inhibition (fraction of control) [14] -0.35 | inhibition [15] 11% | differentiation response [16] -18.4%

CC(C)N1C(=O)/C(=C\c2nc3ccccc3c(=O)[nH]2)c2ccccc21
inactive: percent of DMSO control GFP [1] 103% | GFP response vs DMSO [2] 106% | percent response of DMSO control [3] 103% | GFP response vs DMSO [4] 128% | GFP response, % of DMSO [5] 93.8% | vesicle binding response [6] 157% | inhibition [7] -7.25% | superoxide response (% of plate) [8] 125% | aptamer binding inhibition [9] 6% | response [10] 32.8% | inhibition [11] -10.5% | response [12] -1.63% | binding (% of control) [13] 101% | efflux inhibition (fraction of control) [14] -0.1 | inhibition [15] 6% | differentiation response [16] -21.6%
60.8%: double positive events [6]
